# The panel holds about 79,000 compounds, 15% with a hit somewhere; the sample as a whole holds those more often. A number with no mark means an inactive call. Activity calls are given as the source filed them. No stated cut-off is given here; in the data, active means growth inhibition above about 70%; inactive means the rest.
# Experiments:
# [1] = NCI Yeast Anticancer Drug Screen. Data for the rad52 strain (AID 147);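 further: 0% = growth of vehicle-treated control cultures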; conditions: S. cerevisiae rad52 mutant growth inhibition, stronger effect = higher value
# Outline: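 Compounds are applied to a genetically defined yeast strain lacking normal DNA damage repair, and inhibition of growth is expressed relative to cultures given vehicle only.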
# [2] = NCI Yeast Anticancer Drug Screen. Data for the wt1 strain (AID 149);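 further: 0% = growth of vehicle-treated wt1 cultures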; conditions: S. cerevisiae wt1 strain (SPY 50644) growth inhibition, stronger effect = higher value
# Outline: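 Vehicle-normalised growth inhibition; strain wt1; compound exposure.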
# [3] = NCI Yeast Anticancer Drug Screen. Data for the rad50EPP+ strain (AID 151);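 further: 0% = growth of vehicle-treated control cultures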; conditions: S. cerevisiae rad50 mutant strain, stronger effect = higher value
# Outline: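 Compounds were applied to the rad50EPP+ yeast strain, which bears a defined DNA repair alteration, and growth inhibition was determined relative to vehicle-treated cultures.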
# [4] = NCI Yeast Anticancer Drug Screen. Data for the mgt1 strain (AID 153); conditions: S. cerevisiae mgt1 mutant growth inhibition, stronger effect = higher value
# Outline: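 Strain: mgt1 yeast, one of a set carrying defined DNA damage repair or cell cycle control alterations. Compound-treated growth compared with vehicle.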
# [5] = NCI Yeast Anticancer Drug Screen. Data for the rad50 strain (AID 155);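 further: 0% = growth of vehicle-only cultures of the same strain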; conditions: S. cerevisiae rad50 strain growth inhibition, stronger effect = higher value
# Outline: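 A DNA repair-deficient yeast mutant serves as the test organism; compound-induced growth inhibition is calculated against vehicle-treated cells.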
# [6] = NCI Yeast Anticancer Drug Screen. Data for the mec2-1 strain (AID 157); conditions: S. cerevisiae mec2-1 strain, stronger effect = higher value
# Outline: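 Strain: mec2-1 (DNA repair/cell cycle alteration). Compound exposure, then growth measured; inhibition expressed relative to vehicle.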
# [7] = NCI Yeast Anticancer Drug Screen. Data for the rad14 strain (AID 159);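 further: 0% = growth of vehicle-treated control cultures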; conditions: S. cerevisiae rad14 strain growth inhibition, stronger effect = higher value
# Outline: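 Vehicle-treated cultures served as the baseline for growth inhibition of a DNA repair-mutant yeast strain exposed to each compound.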
# [8] = NCI Yeast Anticancer Drug Screen. Data for the sgs1 mgt1 strain (AID 161);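 further: 0% = growth of cultures given vehicle only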; conditions: S. cerevisiae sgs1 mgt1 strain, stronger effect = higher value
# Outline: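 Test agents were incubated with a DNA-repair-mutant yeast strain. Growth was then read and compared against vehicle-treated controls.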
# [9] = NCI Yeast Anticancer Drug Screen. Data for the CLN2oe strain (AID 163);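 further: 0% = growth of vehicle-only control cultures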; conditions: S. cerevisiae CLN2oe strain, stronger effect = higher value
# Outline: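 Growth of a genetically modified yeast strain is measured after compound exposure and compared with cultures given vehicle alone.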
# [10] = NCI Yeast Anticancer Drug Screen. Data for the cln2 rad14 strain (AID 165);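 further: 0% = growth equal to vehicle treated cultures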; conditions: S. cerevisiae cln2 rad14 strain, stronger effect = higher value
# Outline: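 Compounds are applied to the cln2 rad14 yeast strain, and growth is then compared with that of vehicle-treated cultures to give inhibition.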
# [11] = NCI Yeast Anticancer Drug Screen. Data for the bub3 strain (AID 167); conditions: S. cerevisiae bub3 mutant strain, stronger effect = higher value
# Outline: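 Inhibition values come from growth of compound-treated mutant yeast normalised to vehicle-treated controls.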
# [12] = NCI Yeast Anticancer Drug Screen. Data for the wt2 strain (AID 169);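 further: 0% = growth of vehicle-treated yeast cultures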; conditions: S. cerevisiae wt2 strain growth inhibition, stronger effect = higher value
# Outline: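 This strain belongs to a panel of yeast strains with defined genetic alterations in DNA damage repair or cell cycle control. Compounds are applied, and growth inhibition is measured against vehicle-treated cultures.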
# [13] = NCI Yeast Anticancer Drug Screen. Data for the mlh1 strain (AID 171);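 further: 0% = growth of vehicle-treated control cultures of the same strain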; conditions: S. cerevisiae mlh1 strain growth inhibition, stronger effect = higher value
# Outline: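 Growth of the mutant yeast strain after compound exposure, expressed as inhibition relative to vehicle-only controls.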
# [14] = NCI Yeast Anticancer Drug Screen. Data for the sgs1 strain (AID 173);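 further: 0% = growth of vehicle-only control cultures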; conditions: S. cerevisiae sgs1 mutant, stronger effect = higher value
# Outline: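 Growth of a yeast strain bearing a defined genetic alteration is measured after compound treatment. Inhibition is expressed relative to vehicle-only controls.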
# [15] = NCI Yeast Anticancer Drug Screen. Data for the mlh1 rad18 strain (AID 175); conditions: S. cerevisiae mlh1 rad18 strain growth inhibition, stronger effect = higher value
# Outline: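 Read-out is yeast growth inhibition, calculated against vehicle-only controls. The compound was applied to a strain engineered with DNA damage repair alterations.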
# [16] = NCI Yeast Anticancer Drug Screen. Data for the rad18 strain (AID 177); conditions: S. cerevisiae rad18 mutant growth inhibition, stronger effect = higher value
# Outline: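 Growth of the mutant yeast strain after compound exposure, normalised to vehicle-only cultures.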
# [17] = at 5.0 µM (retest, dose inferred, filed as 0.5)
# [18] = at 50.0 µM (retest, dose inferred, filed as 5.0)
smiles,measurement,setting,value
C=C(C(=O)OC)N1C(=O)CC(C)C1=O (stereo unspecified),growth inhibition,[1]; at 1.2 µM,0%
same,growth inhibition,[1]; at 3.7 µM,10%
same,growth inhibition,[1]; at 11.0 µM,14%
same,growth inhibition,[1]; at 33.0 µM,24%
same,growth inhibition,[1]; at 100.0 µM,56%
same,growth inhibition,[2]; at 1.2 µM,7%
same,growth inhibition,[2]; at 3.7 µM,15%
same,growth inhibition,[2]; at 11.0 µM,12%
same,growth inhibition,[2]; at 33.0 µM,19%
same,growth inhibition,[2]; at 100.0 µM,67%
same,growth inhibition,[3]; at 1.2 µM,-1%
same,growth inhibition,[3]; at 3.7 µM,4%
same,growth inhibition,[3]; at 11.0 µM,6%
same,growth inhibition,[3]; at 33.0 µM,8%
same,growth inhibition,[3]; at 100.0 µM,-10%
same,growth inhibition,[4]; at 1.2 µM,16%
same,growth inhibition,[4]; at 3.7 µM,6%
same,growth inhibition,[4]; at 11.0 µM,9%
same,growth inhibition,[4]; at 33.0 µM,27%
same,growth inhibition,[4]; at 100.0 µM,71% (active)
same,growth inhibition,[5]; at 1.2 µM,8%
same,growth inhibition,[5]; at 3.7 µM,8%
same,growth inhibition,[5]; [17],14%
same,growth inhibition,[5]; at 11.0 µM,13%
same,growth inhibition,[5]; at 33.0 µM,14%
same,growth inhibition,[5]; [18],66%
same,growth inhibition,[5]; at 50.0 µM,75.5% (active)
same,growth inhibition,[5]; at 100.0 µM,67%
same,growth inhibition,[6]; at 1.2 µM,0%
same,growth inhibition,[6]; at 3.7 µM,12%
same,growth inhibition,[6]; [17],27%
same,growth inhibition,[6]; at 11.0 µM,23%
same,growth inhibition,[6]; at 33.0 µM,48%
same,growth inhibition,[6]; [18],85% (active)
same,growth inhibition,[6]; at 50.0 µM,80.2% (active)
same,growth inhibition,[6]; at 100.0 µM,81% (active)
same,growth inhibition,[7]; at 1.2 µM,-11%
same,growth inhibition,[7]; at 3.7 µM,-2%
same,growth inhibition,[7]; at 11.0 µM,8%
same,growth inhibition,[7]; at 33.0 µM,11%
same,growth inhibition,[7]; at 100.0 µM,68%
same,growth inhibition,[8]; [17],32%
same,growth inhibition,[8]; [18],81% (active)
same,growth inhibition,[8]; at 50.0 µM,77.3% (active)
same,growth inhibition,[9]; at 1.2 µM,-3%
same,growth inhibition,[9]; at 3.7 µM,11%
same,growth inhibition,[9]; at 11.0 µM,10%
same,growth inhibition,[9]; at 33.0 µM,14%
same,growth inhibition,[9]; at 100.0 µM,38%
same,growth inhibition,[10]; [17],6%
same,growth inhibition,[10]; [18],30%
same,growth inhibition,[10]; at 50.0 µM,47.4%
same,growth inhibition,[11]; at 1.2 µM,10%
same,growth inhibition,[11]; at 3.7 µM,1%
same,growth inhibition,[11]; [17],21%
same,growth inhibition,[11]; at 11.0 µM,9%
same,growth inhibition,[11]; at 33.0 µM,25%
same,growth inhibition,[11]; [18],88% (active)
same,growth inhibition,[11]; at 50.0 µM,85.5% (active)
same,growth inhibition,[11]; at 100.0 µM,80% (active)
same,growth inhibition,[12]; at 1.2 µM,-41%
same,growth inhibition,[12]; at 3.7 µM,-26%
same,growth inhibition,[12]; at 11.0 µM,-17%
same,growth inhibition,[12]; at 33.0 µM,50%
same,growth inhibition,[12]; at 100.0 µM,87% (active)
same,growth inhibition,[13]; at 1.2 µM,2%
same,growth inhibition,[13]; at 3.7 µM,4%
same,growth inhibition,[13]; at 11.0 µM,6%
same,growth inhibition,[13]; at 33.0 µM,42%
same,growth inhibition,[13]; at 100.0 µM,80% (active)
same,growth inhibition,[14]; at 1.2 µM,0%
same,growth inhibition,[14]; at 3.7 µM,12%
same,growth inhibition,[14]; at 11.0 µM,21%
same,growth inhibition,[14]; at 33.0 µM,40%
same,growth inhibition,[14]; at 100.0 µM,67%
same,growth inhibition,[15]; [17],57%
same,growth inhibition,[15]; [18],96% (active)
same,growth inhibition,[15]; at 50.0 µM,67.5%
same,growth inhibition,[16]; at 1.2 µM,-5%
same,growth inhibition,[16]; at 3.7 µM,7%
same,growth inhibition,[16]; at 11.0 µM,17%
same,growth inhibition,[16]; at 33.0 µM,32%
same,growth inhibition,[16]; at 100.0 µM,75% (active)
OC(c1ccccc1)(c1ccccc1)c1nccc2ccccc12,growth inhibition,[1]; at 1.2 µM,40%
same,growth inhibition,[1]; at 3.7 µM,39%
same,growth inhibition,[1]; at 11.0 µM,48%
same,growth inhibition,[1]; at 33.0 µM,62%
same,growth inhibition,[1]; at 100.0 µM,81% (active)
same,growth inhibition,[2]; at 1.2 µM,3%
same,growth inhibition,[2]; at 3.7 µM,-3%
same,growth inhibition,[2]; at 11.0 µM,26%
same,growth inhibition,[2]; at 33.0 µM,-2%
same,growth inhibition,[2]; at 100.0 µM,29%
same,growth inhibition,[3]; at 1.2 µM,14%
same,growth inhibition,[3]; at 3.7 µM,14%
same,growth inhibition,[3]; at 11.0 µM,32%
same,growth inhibition,[3]; at 33.0 µM,13%
same,growth inhibition,[3]; at 100.0 µM,0%
same,growth inhibition,[4]; at 1.2 µM,-11%
same,growth inhibition,[4]; at 3.7 µM,8%
same,growth inhibition,[4]; at 11.0 µM,11%
same,growth inhibition,[4]; at 33.0 µM,15%
same,growth inhibition,[4]; at 100.0 µM,51%
same,growth inhibition,[5]; at 1.2 µM,4%
same,growth inhibition,[5]; at 3.7 µM,15%
same,growth inhibition,[5]; [17],14%
same,growth inhibition,[5]; at 11.0 µM,24%
same,growth inhibition,[5]; at 33.0 µM,39%
same,growth inhibition,[5]; [18],50%
same,growth inhibition,[5]; at 50.0 µM,67.7%
same,growth inhibition,[5]; at 100.0 µM,70% (active)
same,growth inhibition,[6]; at 1.2 µM,0%
same,growth inhibition,[6]; at 3.7 µM,3%
same,growth inhibition,[6]; [17],2%
same,growth inhibition,[6]; at 11.0 µM,9%
same,growth inhibition,[6]; at 33.0 µM,7%
same,growth inhibition,[6]; [18],40%
same,growth inhibition,[6]; at 50.0 µM,75% (active)
same,growth inhibition,[6]; at 100.0 µM,49%
same,growth inhibition,[7]; at 1.2 µM,3%
same,growth inhibition,[7]; at 3.7 µM,2%
same,growth inhibition,[7]; at 11.0 µM,3%
same,growth inhibition,[7]; at 33.0 µM,3%
same,growth inhibition,[7]; at 100.0 µM,39%
same,growth inhibition,[8]; [17],-4%
same,growth inhibition,[8]; [18],58%
same,growth inhibition,[8]; at 50.0 µM,71.5% (active)
same,growth inhibition,[9]; at 1.2 µM,25%
same,growth inhibition,[9]; at 3.7 µM,34%
same,growth inhibition,[9]; at 11.0 µM,28%
same,growth inhibition,[9]; at 33.0 µM,35%
same,growth inhibition,[9]; at 100.0 µM,59%
same,growth inhibition,[10]; [17],6%
same,growth inhibition,[10]; [18],7%
same,growth inhibition,[10]; at 50.0 µM,55.4%
same,growth inhibition,[11]; at 1.2 µM,14%
same,growth inhibition,[11]; at 3.7 µM,22%
same,growth inhibition,[11]; [17],0%
same,growth inhibition,[11]; at 11.0 µM,25%
same,growth inhibition,[11]; at 33.0 µM,25%
same,growth inhibition,[11]; [18],45%
same,growth inhibition,[11]; at 50.0 µM,60.6%
same,growth inhibition,[11]; at 100.0 µM,75% (active)
same,growth inhibition,[12]; at 1.2 µM,-56%
same,growth inhibition,[12]; at 3.7 µM,-17%
same,growth inhibition,[12]; at 11.0 µM,-31%
same,growth inhibition,[12]; at 33.0 µM,-21%
same,growth inhibition,[12]; at 100.0 µM,38%
same,growth inhibition,[13]; at 1.2 µM,-2%
same,growth inhibition,[13]; at 3.7 µM,12%
same,growth inhibition,[13]; at 11.0 µM,5%
same,growth inhibition,[13]; at 33.0 µM,14%
same,growth inhibition,[13]; at 100.0 µM,54%
same,growth inhibition,[14]; at 1.2 µM,15%
same,growth inhibition,[14]; at 3.7 µM,3%
same,growth inhibition,[14]; at 11.0 µM,4%
same,growth inhibition,[14]; at 33.0 µM,16%
same,growth inhibition,[14]; at 100.0 µM,71% (active)
same,growth inhibition,[15]; [17],12%
same,growth inhibition,[15]; [18],74% (active)
same,growth inhibition,[15]; at 50.0 µM,51%
same,growth inhibition,[16]; at 1.2 µM,0%
same,growth inhibition,[16]; at 3.7 µM,14%
same,growth inhibition,[16]; at 11.0 µM,27%
same,growth inhibition,[16]; at 33.0 µM,55%
same,growth inhibition,[16]; at 100.0 µM,63%
